Reference: PubChem BioAssay AID1159580 (chemical genetic matrix, 2015)
The campaign covered roughly 5,500 compounds. About 2,000 (36%) were called active. Another 18% or so got no clear call; they are omitted. Rule as the data show it: active = normalized growth mostly below about 0.91 (no sharp cut-off); inconclusive = no clear call, values can overlap the other calls; inactive = mostly above about 0.92. The list shows a part of the results.

Experiment: chemical genetic growth profiling, strain panel (AID 1159580);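 also: tested at 20 µM; growth read once vehicle control cultures reached saturation at 30 °C; 1 = growth at the plate median or of vehicle wells; lower values mean less growth of the strain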
Conditions: growth OD

Measured: normalized growth

O=C(O)CN1C(=O)c2cccc3cccc(c23)C1=O
inactive: S. cerevisiae deletion strains, locus YJR043C, strain POL32, stronger effect = lower value 1.03 | S. cerevisiae deletion strains, locus YJR066W, strain TOR1, stronger effect = lower value 0.975 | S. cerevisiae deletion strains, locus YKL009W, strain mrt4, stronger effect = lower value 0.987 | S. cerevisiae deletion strains, locus YKL068W, stronger effect = lower value 0.991 | S. cerevisiae deletion strains, locus YKL085W, strain MDH1 (second series), stronger effect = lower value 0.978 | S. cerevisiae deletion strains, locus YKL085W, strain MDH1, stronger effect = lower value 0.978 | S. cerevisiae deletion strains, locus YKL160W, strain elf1, stronger effect = lower value 0.956 | S. cerevisiae deletion strains, locus YKL190W, strain CNB1, stronger effect = lower value 1 | S. cerevisiae deletion strains, locus YKR001C, strain vps1, stronger effect = lower value 1.01 | S. cerevisiae deletion strains, locus YKR026C, strain gcn3, stronger effect = lower value 0.996 | S. cerevisiae deletion strains, locus YKR091W, strain srl3, stronger effect = lower value 0.986 | S. cerevisiae deletion strains, locus YLL001W, strain dnm1, stronger effect = lower value 0.966 | S. cerevisiae deletion strains, locus YLL026W, stronger effect = lower value 0.996 | S. cerevisiae deletion strains, locus YLL041C, strain sdh2, stronger effect = lower value 0.983 | S. cerevisiae deletion strains, locus YLR027C, strain aat2, stronger effect = lower value 0.996 | S. cerevisiae deletion strains, locus YLR039C, strain RIC1, stronger effect = lower value 1 | S. cerevisiae deletion strains, locus YLR058C, strain SHM2, stronger effect = lower value 1 | S. cerevisiae deletion strains, locus YLR102C, strain apc9, stronger effect = lower value 0.986 | S. cerevisiae deletion strains, locus YLR113W, strain HOG1, stronger effect = lower value 0.935 | S. cerevisiae deletion strains, locus YLR221C, strain rsa3, stronger effect = lower value 0.977 | S. cerevisiae deletion strains, locus YLR258W, strain gsy2, stronger effect = lower value 0.988 | S. cerevisiae deletion strains, locus YLR262C, strain YPT6 (second series), stronger effect = lower value 0.947 | S. cerevisiae deletion strains, locus YLR262C, strain YPT6, stronger effect = lower value 0.985 | S. cerevisiae deletion strains, locus YLR268W, strain sec22, stronger effect = lower value 0.983 | S. cerevisiae deletion strains, locus YLR320W, strain mms22, stronger effect = lower value 0.944 | S. cerevisiae deletion strains, locus YLR330W, strain CHS5, stronger effect = lower value 0.989 | S. cerevisiae deletion strains, locus YLR342W, strain FKS1 (second series), stronger effect = lower value 1.02 | S. cerevisiae deletion strains, locus YLR342W, strain FKS1, stronger effect = lower value 0.978 | S. cerevisiae deletion strains, locus YLR357W, strain rsc2, stronger effect = lower value 0.965 | S. cerevisiae deletion strains, locus YLR370C, strain arc18, stronger effect = lower value 0.973 | S. cerevisiae deletion strains, locus YLR371W, strain rom2, stronger effect = lower value 0.989 | S. cerevisiae deletion strains, locus YLR384C, strain iki3, stronger effect = lower value 0.973 | S. cerevisiae deletion strains, locus YLR418C, strain cdc73, stronger effect = lower value 0.988 | S. cerevisiae deletion strains, locus YML016C, strain PPZ1, stronger effect = lower value 1 | S. cerevisiae deletion strains, locus YML032C, strain rad52, stronger effect = lower value 1 | S. cerevisiae deletion strains, locus YML120C, strain ndi1, stronger effect = lower value 0.958 | S. cerevisiae deletion strains, locus YML124C, strain tub3, stronger effect = lower value 0.999 | S. cerevisiae deletion strains, locus YMR058W, strain fet3, stronger effect = lower value 0.98 | S. cerevisiae deletion strains, locus YMR078C, strain ctf18, stronger effect = lower value 0.982 | S. cerevisiae deletion strains, locus YMR125W, strain sto1, stronger effect = lower value 0.979 | S. cerevisiae deletion strains, locus YMR129W, stronger effect = lower value 0.996 | S. cerevisiae deletion strains, locus YMR205C, strain PFK2, stronger effect = lower value 0.954 | S. cerevisiae deletion strains, locus YMR223W, strain ubp8, stronger effect = lower value 0.977 | S. cerevisiae deletion strains, locus YMR231W, strain pep5, stronger effect = lower value 0.992 | S. cerevisiae deletion strains, locus YMR307W, strain GAS1, stronger effect = lower value 1.01 | S. cerevisiae deletion strains, locus YNL067W, strain RPL9B, stronger effect = lower value 1.05 | S. cerevisiae deletion strains, locus YNL071W, strain lat1, stronger effect = lower value 0.933 | S. cerevisiae deletion strains, locus YNL153C, strain GIM3, stronger effect = lower value 1.08 | S. cerevisiae deletion strains, locus YNL183C, strain NPR1, stronger effect = lower value 0.953 | S. cerevisiae deletion strains, locus YNL209W, strain ssb2, stronger effect = lower value 0.986 | S. cerevisiae deletion strains, locus YNL233W, strain BNI4, stronger effect = lower value 1.03 | S. cerevisiae deletion strains, locus YNL248C, strain rpa49, stronger effect = lower value 0.969 | S. cerevisiae deletion strains, locus YNL250W, strain rad50, stronger effect = lower value 0.941 | S. cerevisiae deletion strains, locus YNL271C, strain bni1, stronger effect = lower value 0.998 | S. cerevisiae deletion strains, locus YNL298W, strain CLA4, stronger effect = lower value 0.984 | S. cerevisiae deletion strains, locus YNL307C, strain MCK1, stronger effect = lower value 0.994 | S. cerevisiae deletion strains, locus YNL322C, strain KRE1 (second series), stronger effect = lower value 0.987 | S. cerevisiae deletion strains, locus YNR049C, strain mso1, stronger effect = lower value 0.981 | S. cerevisiae deletion strains, locus YNR052C, strain pop2, stronger effect = lower value 0.969 | S. cerevisiae deletion strains, locus YOL006C, strain TOP1, stronger effect = lower value 1.08 | S. cerevisiae deletion strains, locus YOL012C, strain htz1 0.878 | S. cerevisiae deletion strains, locus YOL147C, strain pex11, stronger effect = lower value 0.988 | S. cerevisiae deletion strains, locus YOR001W, strain rrp6, stronger effect = lower value 0.974 | S. cerevisiae deletion strains, locus YOR061W, strain CKA2, stronger effect = lower value 1.01 | S. cerevisiae deletion strains, locus YOR069W, strain VPS5, stronger effect = lower value 0.998 | S. cerevisiae deletion strains, locus YOR070C, strain gyp1, stronger effect = lower value 0.99 | S. cerevisiae deletion strains, locus YOR080W, strain dia2, stronger effect = lower value 0.989 | S. cerevisiae deletion strains, locus YOR083W, strain WHI5, stronger effect = lower value 0.967 | S. cerevisiae deletion strains, locus YOR106W, strain vam3, stronger effect = lower value 0.955 | S. cerevisiae deletion strains, locus YOR136W, strain idh2, stronger effect = lower value 0.991 | S. cerevisiae deletion strains, locus YOR144C, strain elg1, stronger effect = lower value 0.987 | S. cerevisiae deletion strains, locus YOR184W, strain ser1, stronger effect = lower value 1.02 | S. cerevisiae deletion strains, locus YOR231W, strain MKK1, stronger effect = lower value 0.977 | S. cerevisiae deletion strains, locus YOR265W, strain rbl2, stronger effect = lower value 0.985 | S. cerevisiae deletion strains, locus YOR270C, strain vph1, stronger effect = lower value 0.876 | S. cerevisiae deletion strains, locus YOR290C, strain snf2, stronger effect = lower value 0.943 | S. cerevisiae deletion strains, locus YOR316C, strain cot1, stronger effect = lower value 0.992 | S. cerevisiae deletion strains, locus YPL051W, strain arl3, stronger effect = lower value 0.97 | S. cerevisiae deletion strains, locus YPL078C, strain atp4, stronger effect = lower value 0.976 | S. cerevisiae deletion strains, locus YPL106C, strain sse1, stronger effect = lower value 0.954 | S. cerevisiae deletion strains, locus YPL240C, strain hsp82, stronger effect = lower value 0.98 | S. cerevisiae deletion strains, locus YPL256C, strain CLN2, stronger effect = lower value 0.961 | S. cerevisiae deletion strains, locus YPR119W, strain clb2, stronger effect = lower value 0.987 | S. cerevisiae deletion strains, locus YPR141C, strain kar3, stronger effect = lower value 0.994 | S. cerevisiae deletion strains, locus YPR163C, strain tif3, stronger effect = lower value 0.99 | S. cerevisiae deletion strains, locus YPR167C, strain met16, stronger effect = lower value 0.986 | S. cerevisiae deletion strains, strain wtn01, stronger effect = lower value 0.976 | S. cerevisiae strains, strain wild type, stronger effect = lower value 1
